HSD17B inhib = HSD17B dehydrogenase inhibition. Q99714. recombinant HSD17B10, NADH fluorescence kinetic. Potency, µM (titrated, usually from 57.1 µM), without a hit: at the top dose activity change, negative = inhibition, usual class: inhibitors. 7.6% of 75,000 active;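 note: the protocol describes HADH2 (HSD17B10) and not the HSD17B4 of the title; potency is the fitted concentration of half-maximal effect; % is set by controls: 0 for no effect and ±100 for the full control effect; nearly all actives have a fitted effect of over 70% in size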
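Enzyme plus compound, 15 min room temperature; substrate mix added (NAD+ 1 mM, beta-hydroxybutyryl-CoA 90 uM final); plates read kinetically for NADH fluorescence. HADH2 was His-tagged, E. coli-derived, 20 nM.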
HADH2 inh = blocks human hydroxyacyl-CoA dehydrogenase type II; 3.4% of 73,000 active; Potency, µM (titrated, usually from 57.1 µM), for the others: at the top dose activity change, negative = inhibition, most hits filed as inhibitors; AID 886; recombinant HADH2, NADH fluorescence, beta-hydroxybutyryl-CoA; Q99714; note: potency is the fitted concentration of half-maximal effect; % is set by controls: 0 for no effect and ±100 for the full control effect; nearly all actives have a fitted effect of over 60% in size
Target sequence (Q99714 whole entry, looked up, one chain of several): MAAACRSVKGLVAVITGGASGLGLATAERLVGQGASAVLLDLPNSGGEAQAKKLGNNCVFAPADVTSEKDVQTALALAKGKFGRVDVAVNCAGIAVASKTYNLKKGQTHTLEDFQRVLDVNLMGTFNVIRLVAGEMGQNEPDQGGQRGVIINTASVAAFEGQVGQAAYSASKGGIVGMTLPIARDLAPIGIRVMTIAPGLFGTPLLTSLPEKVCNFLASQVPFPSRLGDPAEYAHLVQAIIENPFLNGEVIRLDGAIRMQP
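20 nM HADH2 + cpd, 15 min RT; add 1 mM NAD+/90 uM beta-hydroxybutyryl-CoA; kinetic fluorescence 360/450 nm, 4 min. Tris-HCl pH 9.0, 0.01% Tween-20.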
A350 fluor = compounds fluorescent in Alexa 350 spectral region | Compound autofluorescence, 340/450 nm, Alexa 350 dye-equivalents; hits give high values | max dye-equivalent concentration, M | 11% of 59,000 active | AID 590; in the data active = max dye-equivalent concentration above about 10 nM; inconclusive = mostly about 1.1 nM to 9.6 nM
4-MU autofl = compound fluoresces in the 4-MU spectral region | compound autofluorescence, 340/450 nm, 4-MU equivalents; hits give high values | max dye-equivalent concentration, M | 11% of 59,000 active; in the data active = max dye-equivalent concentration above about 10 nM; inconclusive = mostly about 1.1 nM to 9.6 nM
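Compounds in 100 mM Tris, pH 8.0, sat 15 min at room temperature before fluorescence was read at 340 nm excitation/450 nm emission; a per-plate six-point 4-MU standard curve converted signals to dye-equivalent concentration at each compound concentration.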
AID923 = qHTS Assay for Allosteric/Competitive Inhibitors of Caspase-1: Spectroscopic Profiling in AFC Spectral Region; compound fluorescence, AFC spectral region (405/520 nm); Potency, µM (titrated, usually from 57.5 µM), inactives show top-dose fluorescence increase, most hits filed as activators; 1.1% of 75,000 active; AID 923, 2007; note: potency is the fitted concentration of half-maximal effect; 0% is about no effect
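Compound autofluorescence profiled at 405 nm ex/520 nm em during kinetic caspase 1 run (50 nM enzyme, 5 uM Ac-WEHD-AFC, HEPES pH 7.5, 10 mM DTT). Titration up to 57 uM; baseline from regression intercept, normalized to AFC standard curve.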
The depositor's hits bear a star; i = inactive; ? = inconclusive; / = no result given; [ ] = dose if it differs, or a comment. The list is not random: actives were taken first. Their share in the collection is about 13%. Unless noted, calls come from the whole dose curve; as a rule, active = well fitted curve in the direction sought with a large enough effect; inconclusive = small, poorly fitted or top-dose-only effect, or another doubt; inactive = no such curve, though single readings can be large; an effect the other way counts as inactive or inconclusive.

SMILES | HSD17B inhib | HADH2 inh | A350 fluor | 4-MU autofl | AID923
COCCNc1ccnc(-c2ccccc2C(F)(F)F)n1 | 9.6% | 9.4% | i | i | 0.4%
O=C1OC2CCC1(c1ccccc1)C2 (configuration not stated) | / | / | 2.53e-06M* | 2.25e-06M* | /
Cc1ccc(CNC(=O)c2cc3c(=O)n(C)c4ccccc4c3n2C)o1 | ? | 4.5% | / | / | 0.3%
CC(=O)n1c(COS(C)(=O)=O)nc2ccccc21 | 3.0%[11.4 µM] | 4.4%[11.4 µM] | 1.91e-08M* | 1.63e-08M* | -2.8%[11.5 µM]
O=C(c1ccc(=O)oc1)N1CCOCC1 | / | / | 1.92e-07M* | 1.77e-07M* | /
CCc1ccc(C2CC(=O)N3CN(c4ccccc4)CSC3=C2C#N)cc1 (configuration not stated) | 7.94µM* | 0.631µM* | / | / | 2.4%
CCCN1C[C@H](CSC)C[C@@H]2c3cccc4[nH]cc(c34)C[C@H]21 | -7.6% | / | / | / | -0.9%
O=C(c1cnccn1)N1CCC[C@@]2(CCN(Cc3ccccc3)C2)C1 | 12.5% | -0.5% | i | i | 0.2%
Cc1cc(NCCN2CCOCC2)n2ncc(-c3ccccc3)c2n1 | 7.0% | 0.3% | ? | 3.76e-08M* | 0.3%
COc1nc(Cl)nc(Cl)c1Cl (tested in a mixture with another compound) | 5.4%[11.4 µM] | 11.5%[11.4 µM] | i | i | -1.3%[11.5 µM]
COc1ccc([C@@H]2[C@H]3CN(C(C)=O)CC=C3C(C#N)=C(N)C2(C#N)C#N)c2ccccc12 | ? | -8.7% | ? | ? | 9.4%
N#CCCCCN1c2cccc3cccc(c23)S1(=O)=O | ? | -20.8% | 1.9e-07M* | 1.26e-07M* | 3.0%
C[C@@]12CCC(=O)C=C1CC[C@@H]1[C@@H]2[C@H](O)C[C@]2(C)[C@@H]1CC[C@]2(O)C(=O)COC(=O)CCC(=O)O | -8.4% | -9.6% | i | i | -1.2%
Cn1c(C(=O)NCc2ccccn2)cc2c(=O)n(C)c3ccccc3c21 | 25.1µM* | 9.7% | / | / | 0.4%
CCCC1C2CN(C(C)=O)CC=C2C(C#N)=C(N)C1(C#N)C#N (configuration not stated) | 461.5% | 4.2% | 6.89e-08M* | 8.14e-08M* | 10.2%
CCN1CCN(C(=O)c2cc3cc4cc(OC)ccc4nc3s2)CC1 | 25.1µM* | 10.7% | 1.34e-07M* | 1.3e-07M* | 5.8%
Cc1cnc(CNc2ncncc2-c2c(C)noc2C)cn1 | -0.9% | ? | i | i | 2.2%
C=C(C)COc1ccc2c(C)c(CC(=O)OC)c(=O)oc2c1C | 25.1µM* | ? | 3.61e-08M* | 2.92e-08M* | 4.5%
CC(=O)O[C@@H]1[C@H]([N+]2(C)CCCCC2)C[C@@H]2[C@@H]3CC[C@@H]4C[C@@H](OC(C)=O)[C@H]([N+]5(C)CCCCC5)C[C@@]4(C)[C@H]3CC[C@]21C | -3.5% | 7.5% | i | i | -2.0%
CCCN1c2cccc3cccc(c23)S1(=O)=O | 25.1µM* | -16.4% | 1.43e-07M* | 1.1e-07M* | 6.1%
CC1(C)OC(C(O)(c2cc(C(F)(F)F)cc(C(F)(F)F)c2)c2cc(C(F)(F)F)cc(C(F)(F)F)c2)C(C(O)(c2cc(C(F)(F)F)cc(C(F)(F)F)c2)c2cc(C(F)(F)F)cc(C(F)(F)F)c2)O1 (configuration not stated) | 2.9%[11.4 µM] | -1.9%[11.4 µM] | / | / | -0.4%[11.5 µM]
C=CCOC(=O)COc1ccc2c(C)c(C)c(=O)oc2c1C | 165.5% | 60.1% | / | / | -1.8%
Cn1c(C(=O)NCCN2CCN(Cc3ccccc3)CC2)cc2c(=O)n(C)c3ccccc3c21 | -18.1% | 9.5% | / | / | 4.1%
COc1cccc(-c2cnc(NCc3cc(Cl)ccc3O)n2C)c1 | 20µM* | 1.8% | i | i | -0.2%
CN(C)c1ccc(-c2nnn(CC(=O)Nc3ccccc3N3CCOCC3)n2)cc1 | ? | -0.9% | i | i | 3.4%
SMILES | HSD17B inhib | HADH2 inh | A350 fluor | 4-MU autofl | AID923
N#CC1=C2SCN(c3ccc(F)cc3)CN2C(=O)CC1c1cccc(F)c1 (configuration not stated) | ? | 1.58µM* | / | / | -2.5%
O=C(c1cnccn1)N1CCC2(CCCN(c3ccc(-c4ccccc4)cc3)C2)CC1 | -4.8% | 6.5% | i | i | 1.0%
CC(=O)NC1C(O)C[C@@](O)(C(=O)O)OC1[C@@H](O)C(O)CO (some centres not stated) | 1.8% | / | / | / | 1.0%
COc1cccc2c1CCC1CC(=O)CC[C@@]21C (some centres not stated) | 0.8% | / | / | / | -3.6%
N#Cc1cccc(NC(=O)N2CCCC3(CCN(C(=O)c4cccc(F)c4)CC3)C2)c1 | 4.6% | -0.4% | i | i | -2.2%
CCOC(=O)c1cc2c(=O)n(C)c3ccccc3c2s1 | ? | 13.9% | 1.94e-08M* | 1.9e-08M* | -0.7%
Cc1cc(NCCN2CCOCC2)n2ncc(-c3ccc(Cl)cc3)c2n1 | 13.5% | 6.7% | 5.77e-08M* | 4.59e-08M* | -0.1%
CCOC(=O)c1ccc(NC(=O)c2c(O)c3ccccc3n(C)c2=O)cc1 | -7.1% | 23.7% | ? | ? | 0.3%
NC(=O)c1ccc[n+]([C@@H]2OC(COP(=O)([O-])OP(=O)(O)OCC3OC(n4cnc5c(N)ncnc54)C(OP(=O)(O)O)C3O)C(O)C2O)c1 (some centres not stated) | -10.7% | / | / | / | 2.2%
CN1CCN(CCCNC(=O)CCCOc2cc(=O)n(C)c3ccccc23)CC1 | -7.0% | 5.7% | i | i | -0.7%
CSc1nc2oc3c(c2c2nncn12)CC(C)(C)SC3 | ? | ? | 2.06e-07M* | 1.65e-07M* | 8.5%
CCC1C2CN(C(C)=O)CC=C2C(C#N)=C(N)C1(C#N)C#N (configuration not stated) | 124.6% | 19.0% | 3.83e-08M* | 4.45e-08M* | 14.5%
CC1(C)Cc2c(oc3ncn4ncnc4c23)CO1 | / | / | i | i | /
CN1CCN(CCCNC(=O)c2cc3c(=O)n(C)c4ccccc4c3s2)CC1 | 25.1µM* | 93.6% | / | / | 2.4%
O=C(O)[C@@H]1CCCNC1 | 5.0%[25.6 µM] | -5.5%[25.6 µM] | i | i | -4.0%[25.7 µM]
COc1ccc(N2CSC3=C(C#N)C(c4cccs4)CC(=O)N3C2)cc1 (configuration not stated) | 25.1µM* | ? | i | i | 6.8%
CCCN1C[C@@H](CSC)C[C@H]2c3cccc4[nH]cc(c34)C[C@@H]21 | -14.6% | 4.4% | 2.01e-08M* | 2.35e-08M* | -1.2%
COC(=O)Cc1c(C)c2ccc(OCC(C)=O)c(C)c2oc1=O | 25.1µM* | 25.1µM* | 3.97e-08M* | 3.56e-08M* | -1.0%
CNC(=O)C1(C)C=CCN1C(=O)OC (configuration not stated) | 18.4% | -0.2% | / | / | -2.3%
Cc1cc(NCCN2CCOCC2)n2nc(C)c(-c3ccc(Cl)cc3)c2n1 | 15.8µM* | 29.0% | ? | 1.9e-08M* | 0.0%

Screening data from PubChem.
